From PubChem BioAssay (NCI)
About 79,000 compounds went through this panel and 15% of them were active in at least one assay; those are over-represented in the sample as a whole. No stated cut-off is given here; in the data, active means growth inhibition above about 70%; inactive means the rest.

Tests used:
[1] = NCI Yeast Anticancer Drug Screen. Data for the rad50 strain (AID 155);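 further: 0% = growth of vehicle-only cultures of the same strain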; details: S. cerevisiae rad50 strain growth inhibition; at 50.0 µM; hits give high values
In short: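 Readout: growth inhibition relative to vehicle-treated cultures. Compound exposure was carried out in a genetically defined yeast strain deficient in DNA damage repair.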

[2] = NCI Yeast Anticancer Drug Screen. Data for the mec2-1 strain (AID 157); details: S. cerevisiae mec2-1 strain, at 50.0 µM, hits give high values
In short: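 mec2-1 yeast strain, carrying an alteration in DNA damage repair or cell cycle control, was exposed to compounds; growth inhibition was measured relative to vehicle-treated controls.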

[3] = NCI Yeast Anticancer Drug Screen. Data for the sgs1 mgt1 strain (AID 161);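 further: 0% = growth of cultures given vehicle only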; details: S. cerevisiae sgs1 mgt1 strain, at 50.0 µM, hits give high values
In short: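 Percent growth inhibition was derived by comparing compound-exposed mutant yeast with vehicle-exposed cultures. The strain carries alterations in DNA damage repair.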

[4] = NCI Yeast Anticancer Drug Screen. Data for the cln2 rad14 strain (AID 165);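 further: 0% = growth equal to vehicle treated cultures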; details: S. cerevisiae cln2 rad14 strain, at 50.0 µM, hits give high values
In short: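 Yeast carrying cln2 and rad14 alterations (cell cycle control and DNA damage repair) were exposed to compounds. Growth inhibition was measured against vehicle-treated controls.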

[5] = NCI Yeast Anticancer Drug Screen. Data for the bub3 strain (AID 167); details: S. cerevisiae bub3 mutant strain, at 50.0 µM, hits give high values
In short: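 Readout: yeast growth inhibition, expressed relative to vehicle-only wells. The test organism is a mutant strain from a panel with lesions in DNA repair or checkpoint genes.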

[6] = NCI Yeast Anticancer Drug Screen. Data for the mlh1 rad18 strain (AID 175); details: S. cerevisiae mlh1 rad18 strain growth inhibition; at 50.0 µM; hits give high values
In short: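 Growth inhibition of the yeast strain was measured after compound exposure and expressed relative to vehicle-treated controls. The strain carries defined defects in DNA damage repair.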

Measured: growth inhibition

O=C1OC(c2cccc(C(F)(F)F)c2)c2ccc3ccccc3c21 (configuration not stated)
inactive: [1] 14.3% | [2] -0.45% | [3] 10.7% | [4] 18.1% | [5] 10.8% | [6] 22.8%

NNC(=O)CCCO
inactive: [1] -33.9% | [2] -24% | [3] -7.5% | [4] -8% | [5] 0.4% | [6] 8.25%

C/C(=N\O)C1(C)CC=CCC1C(=O)O (configuration not stated)
inactive: [1] -4.8% | [2] 4.5% | [3] 2.8% | [4] 19.2% | [5] -11.3% | [6] 1.4%

O=c1c(Cc2ccccc2)c(O)cc2n1CCC2
inactive: [1] -14.5% | [2] -14.4% | [3] -10.7% | [4] 8.75% | [5] -5.25% | [6] -10.9%

O=C(NC(=S)Nc1cc(C(F)(F)F)ccc1Cl)c1ccccc1F
inactive: [1] -1.25% | [2] -1.2% | [3] 0.35% | [4] -6.85% | [5] -1.35% | [6] 4.95%

NC(=O)C1OC1(c1ccccc1)c1ccccc1 (configuration not stated)
inactive: [1] 20.8% | [2] 5.2% | [3] 3.05% | [4] -2.1% | [5] 4.15% | [6] 3.15%

O=C1CCC(C(Sc2ccccc2)(Sc2ccccc2)Sc2ccccc2)C1 (configuration not stated)
inactive: [1] -5.05% | [2] -21.7% | [3] -22% | [4] -7.2% | [5] -1.55% | [6] -41.4%

CC1(C)N=C(C(N)=O)c2ncn(CCCO)c2N1
inactive: [1] -13.5% | [2] -12.6% | [3] -48.4% | [4] 23.2% | [5] -0.35% | [6] -6.8%

CCSC(SCC)[C@H](NC(C)=O)[C@@H](O)[C@H](O)[C@H](O)CO
inactive: [1] -6.8% | [2] -12.2% | [3] -8.85% | [4] 0.1% | [5] 2.85% | [6] -12.3%

CCC(=C(C#N)C#N)c1cc(OC)c(OC)c(OC)c1
inactive: [1] -43% | [2] -31.8% | [3] -24.2% | [4] -16.2% | [5] -26.5% | [6] -13.8%

CC(NC(=O)C(CC(=O)OCc1ccccc1)NC(=O)OCc1ccccc1)c1ccccc1 (configuration not stated)
inactive: [1] 9.5% | [2] -20.5% | [3] 9.15% | [4] -21.6% | [5] -17.4% | [6] -1.3%

Sc1ccccc1N=Cc1ccc(C=Nc2ccccc2S)cc1
inactive: [1] -15.8% | [2] -8.05% | [3] 7.1% | [4] 18.8% | [5] 4.45% | [6] -3.75%

CN(C)c1ccc(/C=C(\NC(=O)c2ccccc2)C(=O)Nc2ccccc2C(=O)NCc2ccccc2)cc1
inactive: [1] 9.95% | [2] 11.7% | [3] 14.8% | [4] 12.3% | [5] 5.95% | [6] 30.7%

COCC(O)CN1CCN(c2ccccc2OC)CC1 (configuration not stated)
inactive: [1] -16.5% | [2] -16.6% | [3] -7.3% | [4] -14.2% | [5] 25.6% | [6] -13.2%

O=S(=O)(Oc1ccc(OS(=O)(=O)c2ccccc2)cc1)c1ccccc1
inactive: [1] -8.8% | [2] 1% | [3] -0.3% | [4] 0.05% | [5] 12.5% | [6] 14.6%

CC1(C)CN(Cc2ccccc2)C(C)(C)CN1
inactive: [1] -5.85% | [2] -6.65% | [3] -6.4% | [4] -54.6% | [5] -10.5% | [6] -4.65%

COC(=O)CC(C(C(=O)OC)C(=O)OC)N1C(=O)OC(c2ccccc2)C1c1ccccc1 (configuration not stated)
inactive: [1] 7.75% | [2] -10.5% | [3] -2.95% | [4] 9.4% | [5] -18% | [6] 3.4%

NC(N)=NC(Cc1ccccc1)C(=O)O (configuration not stated)
inactive: [1] -8.15% | [2] -10% | [3] 1.3% | [4] -26.6% | [5] -12.4% | [6] 0%

C=CCCCCCCCCCO
inactive: [1] -9.2% | [2] -11% | [3] -1.9% | [4] 10.8% | [5] -18.4% | [6] -1.8%

COc1ccc2ccc3c4c(c(=O)[nH]c3c2n1)CCC4
inactive: [1] 44% | [2] 28.8% | [3] 33.7% | [4] 2.55% | [5] 9.95% | [6] 30.9%

O=C1OC2C(O)COC2(O)C1(O)Cc1c[nH]c2ccccc12 (configuration not stated)
inactive: [1] 14.1% | [2] -6.4% | [3] -5.45% | [4] 0.5% | [5] 3.35% | [6] -11.2%

COc1ccc(/C=C2\Cc3ccccc3C2=O)cc1OC
inactive: [1] -0.05% | [2] -10.2% | [3] -9.85% | [4] 8.25% | [5] -25.4% | [6] -1.5%
